Reference: PubChem BioAssay AID1851 (National Center for Advancing Translational Sciences (NCATS), 2009)
“And” between values parts separate entries of the source, which are not always exact repeats. Identical values can stand only once. Hit rate of the full screen: of about 16,000 compounds, about 5,700 (36%) were called active. Roughly 24% stayed inconclusive and do not appear here. Calls come from the whole dose curve; as a rule, active = well fitted curve in the direction sought with a large enough effect; inconclusive = small, poorly fitted or top-dose-only effect, or effect the other way; inactive = no such curve, though single readings can be large or run the other way. This is one part of the list.

The compounds below were run against Cytochrome P450 1A2 (Homo sapiens) (UniProt P05177) (assay: Cytochrome panel assay with activity outcomes). Settings: recombinant CYP, pro-luciferin dealkylation, luminescence, p450-cyp1a2; series mostly up to 57.1 µM; activity, negative = inhibition: at the top concentration.
Cytochrome P450 1A2 (Homo sapiens), sequence (P05177 whole entry, looked up): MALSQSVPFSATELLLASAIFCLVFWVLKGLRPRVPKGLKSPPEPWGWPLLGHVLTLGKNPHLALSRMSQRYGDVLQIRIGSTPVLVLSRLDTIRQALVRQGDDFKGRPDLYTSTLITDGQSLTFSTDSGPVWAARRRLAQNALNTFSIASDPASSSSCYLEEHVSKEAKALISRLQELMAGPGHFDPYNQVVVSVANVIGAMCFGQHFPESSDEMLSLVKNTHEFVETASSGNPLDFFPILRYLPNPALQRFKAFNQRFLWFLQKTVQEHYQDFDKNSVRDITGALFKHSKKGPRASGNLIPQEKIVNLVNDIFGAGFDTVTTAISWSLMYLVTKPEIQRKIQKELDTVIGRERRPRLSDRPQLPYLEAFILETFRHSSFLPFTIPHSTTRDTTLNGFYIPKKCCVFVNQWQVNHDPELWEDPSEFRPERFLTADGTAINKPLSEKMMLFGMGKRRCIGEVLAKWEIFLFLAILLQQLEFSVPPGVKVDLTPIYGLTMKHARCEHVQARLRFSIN
% is set by controls: 0 for no effect and ±100 for the full control effect.

Row | Structure (SMILES) | activity, negative = inhibition | AC50
1 | O=C(O)c1cc(=O)[nH]c(=S)[nH]1 | -10.7% [at 2.29 µM] (inactive) | 
2 | CS(=O)(=O)N1CCC[C@@]2(CCN(C(=O)Nc3ccccc3)C2)C1 | -16.3% (inactive) | 
3 | CC(C)N(CCNC(=O)C1CCN(S(=O)(=O)N2CCOCC2)CC1)Cc1ccccc1 | -8.41% (inactive) | 
4 | O=c1cnc2cnc(Nc3ccccc3)nc2n1C1CC1 |  | 0.631 µM (active)
5 | CC(=NC1CCCCC1)c1ccccc1O | -14.9% [at 11.4 µM] (inactive) | 
6 | C#CCSc1nc(Cc2ccc(Cl)cc2)nc2ccccc12 |  | 1.26 µM (active)
7 | COc1ccc2oc(C(=O)c3ccccc3)c(N)c2c1 |  | 1.26 µM (active)
8 | O=C(O)CN1CCN(Cc2ccc(F)cc2Cl)C1=O |  | 5.62 µM (active)
9 | COc1ccc(C2Nc3ccccc3C(=O)N2Cc2ccco2)cc1COc1ccc([N+](=O)[O-])cc1 (configuration not stated) | -16.8% (inactive) | 
10 | COc1ccc(NC(=O)N2CC3(CCN(C(=O)c4ccncc4)CC3)C2)cc1 | -1.73% (inactive) | 
11 | COc1ccc(CNC(=O)C(c2ccc(C)cc2)N(Cc2cccs2)C(=O)c2ccc3c(c2)OCCO3)cc1 (configuration not stated) | -14.4% (inactive) | 
12 | Fc1ccc(Cn2c(SCc3ccc(F)c(C(F)(F)F)c3)nnc2C(F)(F)F)cc1 | -29.4% (inactive) | 
13 | CC(C)CO/N=C1/C[C@@H](O)[C@@H](O)[C@@H]2[C@@H]3C(=O)N(Cc4ccc5c(c4)OCO5)C(=O)[C@H]3CC[C@H]12 | 2.96% [at 11.4 µM] (inactive) | 
14 | Cc1c(NC(=O)NC(C)N2C(=O)C3C4C=CC(C4)C3C2=O)c(=O)n(-c2ccccc2)n1C (configuration not stated) | -7.99% (inactive) | 
15 | CN(C)S(=O)(=O)Oc1ccsc1C(=O)Nc1cccc(Cl)c1 |  | 1.41 µM (active)
16 | O=C(C[C@@H]1C=Cc2ccccc2N1C(=O)c1ccccc1)c1ccccc1 | -23.2% [at 2.29 µM] (inactive) | 
17 | CCOC(=O)C1=C(C)NC(=O)NC1c1ccoc1 (configuration not stated) |  | 15.8 µM (active)
18 | O=C(NCCNc1ccc([N+](=O)[O-])cc1)c1ccccc1Br | -27.5% (inactive) | 
19 | O=C(c1ccncc1)N1CCC[C@@]2(CCN(c3ccccc3)C2)C1 | -10.4% (inactive) | 
20 | COCCn1c(=O)cnc2cnc(Oc3cccc(Cl)c3)nc21 |  | 3.16 µM (active)
21 | N#Cc1c(-c2ccc(Cl)cc2)nc2n(c1=O)CCCS2 |  | 1.41 µM (active)

Row | Structure (SMILES) | activity, negative = inhibition | AC50
22 | CC(=O)NCCNc1nc(-c2ccccc2C)nc2ccccc12 |  | 6.31 µM (active)
23 | O=C(CCN1C(=O)C2C3C=CC(C3)C2C1=O)Nc1c(F)cccc1F (configuration not stated) | 2.98% (inactive) | 
24 | CC(C)C(C(=O)NCC1CCCO1)N(Cc1ccco1)C(=O)CNS(=O)(=O)c1ccc(F)cc1 (configuration not stated) | -23.5% (inactive) | 
25 | Cc1cc(-c2cc(-c3ccc(Cl)cc3)nc(N)c2C#N)co1 |  | 8.91 µM (active)
26 | CN(C)Cc1ccccc1-c1nc(N2CCOCC2)c2ccccc2n1 |  | 20 µM (active)
27 | COCC(=O)N1CCC[C@@]2(CCN(C(=O)Nc3cccc(F)c3)C2)C1 | 0.683% (inactive) | 
28 | COc1ccc(/C=N/NC(=O)CCCOc2ccc(Cl)cc2Cl)cc1[N+](=O)[O-] |  | 1.26 µM (active)
29 | CCOC(=O)/C(C#N)=C\N(C)C | -18.7% (inactive) | 
30 | Cn1c(=O)c(-c2ccccc2)nc2cnc(Oc3ccccc3)nc21 |  | 2 µM (active)
31 | COc1ccc(O[C@H]2C=C[C@@H](c3ccccc3)O[C@H]2CO/N=C(/C)CCC(=O)OC[C@@H]2O[C@H](c3ccccc3)C=C[C@@H]2Oc2ccc(OC)cc2)cc1 | -1.91% [at 11.4 µM] (inactive) | 
32 | O=C(c1sc2ccccc2c1Cl)N(Cc1ccccc1)C1CCS(=O)(=O)C1 (configuration not stated) | -12.4% (inactive) | 
33 | CC(=O)Nc1c2c3c(cccc3n(C)c1=O)C(=O)c1ccccc1-2 |  | 2.51 µM (active)
34 | FC(F)(F)c1ccccc1-c1cc(N2CCNCC2)ncn1 |  | 5.01 µM (active)
35 | O=C(O)[C@@H]1[C@@H](C(=O)Nc2ncccn2)[C@@H]2C=C[C@@H]1O2 | -13.2% [at 2.29 µM] (inactive) | 
36 | Fc1ccc(SCCc2ccncc2)cc1 |  | 0.562 µM (active)
37 | CCN(C(=O)COc1cc(=O)n(C)c2ccccc12)c1cccc(Cl)c1 |  | 15.8 µM (active)
38 | CCC(=O)NCc1c(Cl)cccc1-n1cccc1 |  | 14.1 µM (active)
39 | CC1=CC2=NC(=O)CC(C)(C(=O)N(CC(=O)NC(C)(C)C)Cc3cccs3)N2C=C1 (configuration not stated) | 11.6% (inactive) | 
40 | C=CCSc1nnc(NC(=O)COc2ccc3ccccc3c2)s1 | -21.5% (inactive) | 
41 | CCOc1cc(NC(=S)Nc2cccc(C)c2)c(OCC)cc1NC(=O)CC(C)C |  | 5.01 µM (active)
42 | NS(=O)(=O)c1ccc(NCc2ccccc2OCc2ccccc2F)cc1 |  | 14.1 µM (active)

Row | Structure (SMILES) | activity, negative = inhibition | AC50
43 | CC[C@H](C)[C@@H]1O[C@]2(CC[C@@H]1C)C[C@H]1C[C@H](CC=C(C)[C@@H](O[C@H]3C[C@H](OC)[C@H](O[C@H]4C[C@H](OC)[C@H](O)[C@H](C)O4)[C@H](C)O3)[C@@H](C)C=CC=C3CO[C@@H]4[C@@H](O)C(C)=C[C@H](C(=O)O1)[C@@]34O)O2 | -8.74% (inactive) | 
44 | CCOC(=O)c1nc(N)sc1C(=O)OCC |  | 7.08 µM (active)
45 | Cc1ccc(S(=O)(=O)NNc2ccccc2)cc1 |  | 2.82 µM (active)
46 | O=S(=O)(O)[C@@H](c1ccccc1)[C@@H](O)c1ccccc1 | -13.9% [at 2.29 µM] (inactive) | 
47 | O=C(O)CC12C[C@H]3C[C@@H](CC(O)(C3)C1)C2 | -11.2% [at 11.4 µM] (inactive) | 
48 | C[C@H]1CC[C@H]2C(=O)N3[C@H](c4ccc(Br)cc4)[C@@H](C)CC[C@H]3C(=O)N2[C@@H]1c1ccc(Br)cc1 | -10.6% [at 11.4 µM] (inactive) | 
49 | O=C(O)CCCSc1nc2ccccc2s1 | -16.9% [at 11.4 µM] (inactive) | 
50 | O=C(Nc1ccc(C(=O)Nc2ccc(C(=O)Nc3ccc(S(=O)(=O)O)c4cc(S(=O)(=O)O)cc(S(=O)(=O)O)c34)cc2)cc1)Nc1ccc(C(=O)Nc2ccc(C(=O)Nc3ccc(S(=O)(=O)O)c4cc(S(=O)(=O)O)cc(S(=O)(=O)O)c34)cc2)cc1 |  | 31.6 µM (active)
51 | CCc1cc2c(nc1CC)CCN(CC/C(C)=N/OCC[C@@H]1C=C[C@H](OC(C)=O)[C@H](COC(C)=O)O1)C2 | -15.5% [at 11.4 µM] (inactive) | 
52 | CCOC(=O)Nc1ccc(C(=O)Oc2ccccc2)c(O)c1 |  | 3.16 µM (active)
53 | COC(=O)c1ccc(C(=O)OC)c(NC(=O)CSCc2ccc(Br)cc2)c1 |  | 0.891 µM (active)
54 | O=C(O)/C=C\C(=O)N1Cc2cc3ccccc3nc2C1 | -16.3% [at 11.4 µM] (inactive) | 
55 | Clc1ccccc1-c1nc(NCc2cccnc2)c2ccccc2n1 |  | 0.631 µM (active)
56 | Cc1cnc(CNc2ncncc2-c2ccccc2CN(C)C)cn1 |  | 12.6 µM (active)
57 | COc1cc2c(cc1NC(=O)Nc1ccccc1)oc1ccccc12 |  | 2 µM (active)
58 | Nc1c2c(nc3ccccc13)CCCC2 |  | 3.16 µM (active) and 794 nM (active) and 501 nM (active)
59 | Cc1ccc(NC(=O)CN(C)C(=O)CSc2n[nH]c(N)n2)cc1 | 8.75% (inactive) | 
60 | CCSc1nc2c(c(=O)[nH]1)C(c1ccccn1)C1=C(CC(C)(C)CC1=O)N2 (configuration not stated) | -27.4% (inactive) | 
61 | COc1ccc(CCN(C)CCc2ccc(OC)c(OC)c2)cc1OC | -18.9% (inactive) | 
62 | CCCC(=O)N=C1SC2CS(=O)(=O)CC2N1c1ccc(CC)cc1 (configuration not stated) | -25.8% (inactive) | 
